Where a name gives a salt, the structure may show the parent alone. ± gives the uncertainty stated by the source.
These molecules were tested on FLX1 (assay: cell viability z-score within plate (CellTiter-Glo), mean of 3 biological replicates; higher = higher viability relative to plate (less growth inhibition)). Conditions: 2 µM; time (hr): 120.
Description: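 FLX1 fibrolamellar carcinoma cells (DNAJB1-PRKACA fusion), 600 cells/well in 384-well plates, treated with a Selleck kinase inhibitor library (L1200) at 2 uM for 5 days (120 hr); viability by CellTiter-Glo. A z-score was computed within each plate and averaged over three biological replicates.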

Compound | cell viability z-score within plate
Cc1c(NC(=O)OC[C@@H]2COCCN2)cn2ncnc(Nc3ccc4c(cnn4Cc4cccc(F)c4)c3)c12 | -2.76 ± 1.1
CNC(=O)c1cc(Oc2ccc(NC(=O)Nc3ccc(Cl)c(C(F)(F)F)c3)cc2)ccn1 [Sorafenib Tosylate] | -0.335 ± 0.66
CN1CCN(c2ccc3nc(-c4c(N)c5c(F)cccc5[nH]c4=O)[nH]c3c2)CC1 [Dovitinib (TKI-258) Dilactic Acid] | 0.322 ± 0.38
Cc1ccc(C(=O)Nc2ccc(CN3CCN(C)CC3)c(C(F)(F)F)c2)cc1C#Cc1cnc2[nH]ncc2c1 [GZD824 Dimesylate] | -0.246 ± 0.26
CCCCCCCCCCCCc1ccc(S(=O)(=O)Nc2nncs2)cc1 | 1.17 ± 0.77
C[C@@H]1CN(CC(=O)Nc2ccc3c(c2)Cc2cccc(-c4cc(=O)cc(N5CCOCC5)o4)c2S3)C[C@H](C)O1 | 0.915 ± 0.16
Cc1cc([C@@H](C)Nc2ccccc2C(=O)O)c2nc(N3CCOCC3)cc(=O)n2c1 | -2.82 ± 2
O=C1Nc2ccccc2/C1=C1/Nc2ccccc2C1=O [Indirubin] | 1.02 ± 0.66
COc1cc(Nc2c(C#N)cnc3cc(OCCCN4CCN(C)CC4)c(OC)cc23)c(Cl)cc1Cl [Bosutinib (SKI-606)] | 0.309 ± 0.56
Cc1ccc(NC(=O)c2cccc(N(C)C)c2)cc1NC(=O)c1ccc(O)cc1 | -0.188 ± 0.87
Cc1ccc(C(=O)Nc2cccc(C(F)(F)F)c2)cc1Nc1nc(-c2cccnc2)nc2c1cnn2C | -0.436 ± 0.34
COc1cc(Nc2ncc(F)c(Nc3ccc4c(n3)N(COP(=O)(O)O)C(=O)C(C)(C)O4)n2)cc(OC)c1OC [Fostamatinib (R788)] | 0.458 ± 0.74
